In PubChem BioAssay AID1063 (University of Pittsburgh Molecular Library Screening Center, 2008):
The whole screen tested about 200,000 compounds, of which about 18,000 (9%) were called active. No stated cut-off is given here; in the data, active means inhibition above about 50%; inactive means the rest. This excerpt belongs to a sample that is enriched for actives.

Experiment: Leishmania major promastigote growth inhibition, primary screen (AID 1063);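 further: promastigotes grown with compound for 44 hours at 28 °C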
Conditions: Leishmania major promastigotes, resazurin fluorescence viability; at 10 µM; active compounds read high

SMILES	inhibition
CCCCCNC(=O)c1cccnc1SCC(=O)Nc1ccccc1OC	54% (active)
COc1ccc(CC(NC(C)=O)C(=O)NC2CCN(C(=O)c3ccc(OC)c(OC)c3)CC2)cc1OC (stereo not drawn)	-4.66% (inactive)
Cc1ccc(N(C(=O)c2ccc(CN3CCOCC3)o2)C(C(=O)NCCC(C)C)c2cccs2)c(C)c1 (stereo not drawn)	90.9% (active)
N/C(Cc1ccc([N+](=O)[O-])cc1)=N\OC(=O)COc1ccc2ccccc2c1	-4.21% (inactive)
COc1cc(/C=C/C(=O)OCC(=O)N2CCOCC2)ccc1OCC#N	-11.6% (inactive)
CNC(=S)N1CCC(NC(=O)C(Cc2ccc(F)cc2)NC(C)=O)CC1 (stereo not drawn)	-5.13% (inactive)
COc1ccc(/C=C/C2=CC(C)(C)NC(=S)N2)c(OC)c1	1.29% (inactive)
CC1CC(C)CN(CC(=O)N2c3ccccc3CCc3ccccc32)C1 (stereo not drawn)	18.5% (inactive)
Brc1ccc2nc(N3CCCC3)sc2c1	17% (inactive)
O=C(NNC(=S)Nc1ccc(Br)cc1Cl)c1ccco1	0.76% (inactive)
N/C(=N\OC(=O)CC1CCCCC1)c1ccccc1	57.8% (active)
Cn1c(=O)c2c(nc(NCCc3ccccc3)n2Cc2ccccc2)n(C)c1=O	15.1% (inactive)
O=C(NCC1CCCO1)c1ccc2ccccc2n1 (stereo not drawn)	-4.29% (inactive)
COc1ccc(/C=C/C(=O)c2ccc(NS(=O)(=O)c3ccc(C)cc3)cc2)cc1O	99.6% (active)
Brc1cc(/C=N/n2cnnc2)oc1Br	-0.54% (inactive)
COc1cccc(N(Cc2nnc3n2CCCCC3)C(=O)Nc2ccccc2F)c1	-3.13% (inactive)
O=C(C1CCN(S(=O)(=O)c2cnc[nH]2)CC1)N1CCN(Cc2ccc3c(c2)OCO3)CC1	-5.72% (inactive)
COc1cc(C(=O)OCc2ccc([N+](=O)[O-])cc2)cc(OC)c1OC	-8.98% (inactive)
COc1cc(SC)ccc1C(=O)Nc1cc(C)ccn1	25.5% (inactive)
COc1ccc(-n2c(SCC(=O)NCc3cccs3)nnc2-c2ccoc2C)cc1	5.39% (inactive)
Cc1ccc2nsnc2c1S(=O)(=O)N1CCCC1C(=O)O (stereo not drawn)	-8.56% (inactive)
COc1ccccc1-c1cc(C(=O)NCCCn2ccnc2)no1	6.26% (inactive)
COc1ccc(CN(C)C(C)C(=O)NC2CCCc3ccccc32)cc1 (stereo not drawn)	10% (inactive)
O=C(NCCCN1CCOCC1)c1cnn2c(-c3ccccc3)cc(-c3ccccc3)nc12	19% (inactive)
COc1ccc(N2CCN(C(=O)/C(C#N)=C/c3ccccc3)CC2)cc1	6.39% (inactive)

SMILES	inhibition
O=S1(=O)CC/C(=N\Nc2ccc(F)cc2)c2ccsc21	-11.7% (inactive)
Cc1cc(C(=O)CSc2nc(N)cc(=O)[nH]2)c(C)n1-c1cccc(F)c1	23.6% (inactive)
Cc1cc(C)c2c3c(sc2n1)C(c1ccccc1)C(C#N)=C(N)O3 (stereo not drawn)	100% (active)
CCOC(=O)c1ccccc1NS(=O)(=O)c1ccc(OC)cc1	2.32% (inactive)
CCCC(C)C(=O)NCc1ccncc1 (stereo not drawn)	-1.46% (inactive)
CCC(C)(C)n1nnnc1C(c1ccccc1OC)N1CCSCC1 (stereo not drawn)	6.66% (inactive)
Cn1c(=O)cc(OCCCC(=O)N2CCN(Cc3ccc4c(c3)OCO4)CC2)c2ccccc21	11.9% (inactive)
O=C(O)C1CC(=O)N(Cc2cccnc2)C1 (stereo not drawn)	-7.68% (inactive)
CCOc1ccc2nc(Nc3nc4ccc(NC(C)=O)cc4s3)sc2c1	72.1% (active)
Cc1ccc2nc(-c3cccnc3)c(NC3CCCC3)n2c1	63.7% (active)
CC(CNc1ccc([N+](=O)[O-])c2cccnc12)Nc1c([N+](=O)[O-])cc(C(F)(F)F)cc1[N+](=O)[O-] (stereo not drawn)	76.9% (active)
NS(=O)(=O)c1ccc(NC(=O)COC(=O)c2ccco2)cc1	0.53% (inactive)
COc1ccc(NC(=S)NCCN2CCC(C)CC2)cc1	23.9% (inactive)
CSCC(NS(=O)(=O)c1ccc(C)cc1)C(=O)O (stereo not drawn)	-7.96% (inactive)
O=C(O)CCCCOn1ccnc1	-5.36% (inactive)
Cc1ccc(S(=O)(=O)NCCc2nnc3ccc(SCc4cccnc4)nn23)cc1	-6.61% (inactive)
N#C/C(=C/c1ccc(N2CCCCC2)o1)C(=O)NCCc1c[nH]c2ccccc12	0.13% (inactive)
CC(C)(C)c1nc(NCC2CCCO2)c2nnn(Cc3ccccc3)c2n1 (stereo not drawn)	2.46% (inactive)
COC(=O)C1=C(C)N(c2ccc(C)cc2)/C(=C/c2ccc(O)cc2)C1=O	97.8% (active)
O=C(NNC(=S)NC1CCCCC1)c1ccccc1Cl	16.1% (inactive)
CCn1c(-c2cccnc2Cl)nc2cc(C)c(C)cc21	10% (inactive)
COc1cccc(C(=O)Oc2cc(C)[nH]c(=O)c2[N+](=O)[O-])c1	5.78% (inactive)
CCc1ccc2ncc(C(=O)c3ccccc3)c(N3CCOCC3)c2c1	10.5% (inactive)
CCN1CCCC1Cn1cnc2c([nH]c3cc(OC)ccc32)c1=O (stereo not drawn)	10.5% (inactive)
O=C(NC1CC1)C1CCCN(C(=O)NC2CCCCC2)C1 (stereo not drawn)	1.82% (inactive)

SMILES	inhibition
COc1ccc(OC)c(S(=O)(=O)Nc2cccc(-c3ccc4nncn4n3)c2)c1	-2.67% (inactive)
CCn1c(=O)cc(OCC(=O)NCCCN2CCN(c3cccc(Cl)c3)CC2)c2ccccc21	23.9% (inactive)
O=C(COc1cccc2ccccc12)Nc1cc(S(=O)(=O)N2CCOCC2)ccc1N1CCOCC1	61.2% (active)
Cc1ccc(Cl)c(NC(=O)CN(C)CC(=O)Nc2ccc(F)c(F)c2F)c1Cl	0.59% (inactive)
CS(=O)(=O)Nc1ccc(C2=NN(S(C)(=O)=O)C(c3cccs3)C2)cc1 (stereo not drawn)	0.6% (inactive)
CCCOC1CCCN(Cc2cn(C)nc2-c2ccccc2F)C1 (stereo not drawn)	-5.85% (inactive)
O=C(CSc1nnc(-c2cccs2)n1-c1ccccc1)NCc1ccco1	7.53% (inactive)
Clc1ccc(-c2nc3ccccn3c2CN2CCSCC2)cc1	77.4% (active)
Cn1c(=O)n(C)c(=O)n(CC(=O)N2CCCCC2)c1=O	-4.15% (inactive)
O=C(Nc1ccc(F)c([N+](=O)[O-])c1)C1CC(=O)N(Cc2ccccc2)C1 (stereo not drawn)	8.12% (inactive)
COc1cc(CC(=O)NCc2cccs2)cc(OC)c1OC	-3.33% (inactive)
CCCOc1ccc(Cn2ccnc2)cc1[N+](=O)[O-]	85.9% (active)
CC(C)Oc1ccc(Cc2n[nH]c(=S)n2Cc2ccccc2)cc1Cl	4.91% (inactive)
C/C(=N\NC(=O)c1cccc(N2CCCC2=O)c1)c1ccc(N)cc1	-3.01% (inactive)
Cn1ncc(N2CCN(S(=O)(=O)c3ccc(Br)cc3)CC2)c(Cl)c1=O	39.2% (inactive)
CCC1SC(CC)C(=O)N(CC(=O)NC2CCCCC2)C1=O (stereo not drawn)	-5.41% (inactive)
COc1cc(/C=N/NC(=O)c2cc(C)n(-c3ccc(F)cc3)c2C)cc(OC)c1O	3.76% (inactive)
COCCn1nnnc1C(c1ccccc1Cl)N1CCN(c2ccccc2OC)CC1 (stereo not drawn)	-0.67% (inactive)
Nc1c(C(=O)O)cnn1-c1ccccc1	-2.24% (inactive)
Cc1ccccc1NC(=O)Cn1c(=O)n(CC2CCCO2)c(=O)c2ccccc21 (stereo not drawn)	-7.76% (inactive)
CCOc1cc(CNCCN(C)C)c(Cl)cc1OCC(=O)NCCc1ccccc1	99% (active)
CN(C)CCCN(C(=O)COc1ccccc1)c1nc2c(Cl)cccc2s1	1.9% (inactive)
O=C(/C=C/c1ccccc1)N/C(=C/c1ccccc1)C(=O)Nc1ccccc1O	5.36% (inactive)
CCOC(=O)N1CCN(CC(=O)Nc2ccc(F)cc2)CC1	-5.71% (inactive)
CCCOc1ccc(NC(=O)CC2C(=O)N(C)C(=S)N2Cc2ccc3c(c2)OCO3)cc1 (stereo not drawn)	3.31% (inactive)

SMILES	inhibition
Cc1cc(C)cc(OCC(=O)NCc2cc(C)nc3ccccc23)c1	36.5% (inactive)
COc1ccc(CC2(CO)CCN(Cc3cnn(C)c3)CC2)cc1	91.4% (active)
CC(C)OCCCNC(=O)c1cc(Sc2ccc(F)cc2)nc2ccccc12	50.2% (active)
O=[N+]([O-])c1ccc(N/N=C2/CCCCC2c2ccccn2)c([N+](=O)[O-])c1 (stereo not drawn)	2.5% (inactive)
Cc1ccc(C2=NN(C(=O)COc3ncnc4ccccc34)C(c3ccco3)C2)cc1 (stereo not drawn)	-5.8% (inactive)
CCOc1ccc2nc(NCCNC(=O)C(C)(C)C)c(C)cc2c1	5.84% (inactive)
Cc1ccc(C(=O)NCC(=O)O)s1	-10.9% (inactive)
N#CC1=C(N)Oc2[nH]c(=S)[nH]c(=O)c2C12C(=O)Nc1ccccc12 (stereo not drawn)	-9.87% (inactive)
COc1ccc(CN2CN(C3CCCC3)CSC2=S)cc1	5.66% (inactive)
COc1cc(/C=N/Nc2ccc(C)cc2)cc(Br)c1O	-20.7% (inactive)
CN(CCOc1ccccc1)Cc1nc2cc(Cl)ccc2c(=O)[nH]1	7.34% (inactive)
CNS(=O)(=O)c1ccc(NC(=O)C2CC(=O)N(c3ccc(Cl)cc3)C2)cc1 (stereo not drawn)	13.6% (inactive)
CS(=O)(=O)N(Cc1ccccc1Cl)c1ccc(C(=O)NCc2cccnc2)cc1	1.77% (inactive)
CCOC(=O)C1CCCN(C(=O)c2sc3nc(C)nc(N4CCOCC4)c3c2C)C1 (stereo not drawn)	-2.76% (inactive)
OCCCC1CCCCN1Cc1nc(Cc2ccccc2Cl)no1 (stereo not drawn)	-4.56% (inactive)
COc1ccc(C(=O)COC(=O)c2nn(C)c(=O)c3ccccc23)c(OC)c1	-4.39% (inactive)
N=c1c2c3c(sc2ncn1CCCN1CCOCC1)CCCCC3	90.5% (active)
C=CCn1c(-c2sc(-c3ccccc3)nc2C)n[nH]c1=S	-5.29% (inactive)
Cc1ccc(S(=O)(=O)Cc2cc(-c3ccc(Cl)cc3)no2)cc1	-0.46% (inactive)
CCOC(=O)Cn1c(=O)oc2cc(S(=O)(=O)NCC3CCCO3)ccc21 (stereo not drawn)	-5.87% (inactive)
C/C(CC1CC(C)(C)OC1=O)=N/Nc1nc(-c2ccccc2)cs1 (stereo not drawn)	55.5% (active)
COc1ccc(Sc2nc(-c3ccccc3)ncc2OC)cc1	-4.44% (inactive)
CC(C)CC(=O)NC(=S)Nc1ccc(F)cc1F	-0.93% (inactive)
